Laboratory results reported in PubChem BioAssay AID1211 (NMMLSC, 2008).
Calls of active or inactive are those of the source. How the calls were made is not given here.

Target: Estrogen receptor (Homo sapiens) (UniProt P03372)
Assay: displacement of fluorescent estrogen from ERalpha – cell-based, Cos7 ERalpha-GFP, flow cytometry, primary screen (AID 1211);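 further: 0% = DMSO vehicle wells and 100% = no E2-Alexa633 signal left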
Details: fluorescent ligand competition, at 10 µM, stronger effect = higher value

Estrogen receptor (Homo sapiens), sequence (P03372 whole entry, looked up): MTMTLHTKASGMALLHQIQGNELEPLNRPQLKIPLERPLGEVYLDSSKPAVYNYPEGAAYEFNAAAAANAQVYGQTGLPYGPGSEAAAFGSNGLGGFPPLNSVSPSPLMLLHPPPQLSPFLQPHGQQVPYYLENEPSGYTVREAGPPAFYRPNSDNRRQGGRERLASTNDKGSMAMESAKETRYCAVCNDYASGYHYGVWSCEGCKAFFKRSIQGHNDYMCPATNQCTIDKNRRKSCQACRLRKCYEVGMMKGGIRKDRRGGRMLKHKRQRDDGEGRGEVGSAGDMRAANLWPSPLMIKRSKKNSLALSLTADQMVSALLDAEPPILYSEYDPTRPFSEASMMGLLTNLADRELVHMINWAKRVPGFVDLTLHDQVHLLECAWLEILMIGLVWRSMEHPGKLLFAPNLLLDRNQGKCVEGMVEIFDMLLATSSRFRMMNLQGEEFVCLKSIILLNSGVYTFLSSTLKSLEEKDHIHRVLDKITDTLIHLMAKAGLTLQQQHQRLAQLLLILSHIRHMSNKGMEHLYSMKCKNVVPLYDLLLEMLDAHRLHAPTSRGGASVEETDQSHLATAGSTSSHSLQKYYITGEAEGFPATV

| SMILES | inhibition of ligand binding |
| --- | --- |
| O=C(O)c1cc(-c2ccco2)nc2ccc(Br)cc12 | 21% (inactive) |
| O=C(Nc1cccc(-c2cn3cccnc3n2)c1)c1ccc2c(c1)OCO2 | 22% (inactive) |
| Oc1ccc(-c2nccc(-c3cccs3)n2)cc1 | 40% (inactive) |
| O=C(CSc1nc2ccccc2c(=O)[nH]1)c1ccc(O)c(O)c1 | 14% (inactive) |
| Cn1ccnc1SCC(=O)Nc1ccc2nc(SCC(=O)NC3CC3)sc2c1 | 30% (active) |
| Cc1cc(=O)oc2c(CN3CCC(C)CC3)c(O)c(Cl)cc12 | 10% (inactive) |
| Cc1ccc(-n2c(SCC(=O)NNC(=S)Nc3ccccc3)nc3ccccc3c2=O)cc1 | 37% (inactive) |
| O=C(Cc1cccs1)Nc1ccc(S(=O)(=O)Nc2ncccn2)cc1 | 15% (active) |
| COc1ccc(C2Nc3ccccc3C(=O)N2c2ccc(C)cc2)cc1Cn1cc([N+](=O)[O-])cn1 (stereo not drawn) | 26% (inactive) |
| CCc1ccc2[nH]c(=O)c(C3C(C#N)=C(N)Oc4c3ccc3cccnc43)cc2c1 (stereo not drawn) | 30% (inactive) |
| O=C(OC1CCCCC1)c1ccc2c(c1)C1C=CCC1C(C(=O)O)N2 (stereo not drawn) | 42% (inactive) |
| CC1(C)CCCN(C(=O)c2coc(=O)c(Br)c2)C1 | 33% (inactive) |
| COc1ccc(-c2ccc(=O)[nH]n2)cc1 | 22% (inactive) |
| CC(Oc1ccc(Cl)cc1Cl)C(=O)Nc1ccc2oc(-c3ccncc3)nc2c1 (stereo not drawn) | 48% (inactive) |
| CC(Cc1ccc(O)c(O)c1)C(C)Cc1ccc(O)c(O)c1 (stereo not drawn) | 47% (inactive) |
| COCc1cc(=O)n2c(-c3ccc(C)cc3)n[nH]c2n1 | 40% (inactive) |
| Oc1ccc(C2=Nn3c(nnc3-c3ccco3)SC2)cc1O | 32% (inactive) |
| COc1cc(C(C#N)N2N=C(c3ccccc3)CC2c2ccccc2)ccc1O (stereo not drawn) | 3% (inactive) |
| Cc1[nH]c2ccc(-c3nnc(SCC(=O)c4ccccc4F)o3)cc2c1C | 43% (inactive) |
| COc1ccccc1-c1nnc2n1N=C(c1ccc(O)c(O)c1)CS2 | 46% (inactive) |

| SMILES | inhibition of ligand binding |
| --- | --- |
| N#CC(C(=O)Nc1ccc(Cl)cc1)=C1Nc2ccccc2N1 | 48% (inactive) |
| CCCCCCNC(=O)c1cc(-c2ccco2)nc2ccccc12 | 40% (inactive) |
| O=C(Nc1ccccc1[N+](=O)[O-])C1=C(O)CCn2c1nc1ccccc12 | 20% (inactive) |
| COc1ccc(C(N)CCc2ccc(C)o2)cc1 (stereo not drawn) | 30% (inactive) |
| CCCc1nc2sc3ccccc3c(=O)c2c(=O)n1Cc1ccco1 | 42% (inactive) |
| COc1ccc(OC)c(N2C(=O)[C@@H]3C(c4ccccc4Cl)=NO[C@@H]3C2=O)c1 | 57% (inactive) |
| O=C(NC1CCN(C(=O)N2c3ccccc3Sc3ccccc32)CC1)c1ccccc1Cl | 36% (inactive) |
| CCOc1ccc(Nc2oc(-c3ccccc3Cl)nc2C#N)cc1 | 29% (inactive) |
| COc1ccc(-c2ccc(-c3noc(-c4cccs4)n3)c(OC)n2)cc1 | 24% (inactive) |
| COc1cc(C2Nc3c(F)cccc3C3C=CCC32)cc(Br)c1OC (stereo not drawn) | 10% (inactive) |
| Cc1ccc(-c2cc(C(=O)NCc3ccco3)c3ccccc3n2)o1 | 60% (inactive) |
| CC(C)(C)NC(=O)c1ccc2c(c1)C1C3CCC(C3)C1C(c1ccccc1)N2 (stereo not drawn) | 70% (active) |
| COc1ccc(-c2cn3c(C)c(C(=O)Nc4ccncc4)sc3n2)cc1 | 28% (inactive) |
| Cc1c2cc(O)c(=O)cc-2oc2cc(O)c(O)cc12 | 31% (inactive) |
| Oc1ccc(/C=N/n2c(-c3ccco3)csc2=Nc2cccnc2)c(O)c1 | 49% (inactive) |
| CCOC(=O)Cc1csc(NC(=O)Cc2cccs2)n1 | 28% (inactive) |
| Cc1ccc(-n2nnnc2SCC(=O)Nc2ccc3c(c2)COC3=O)cc1C | 27% (inactive) |
| CC1CCCN(c2nc3c(c(=O)[nH]c(=O)n3C)n2Cc2ccccc2Cl)C1 (stereo not drawn) | 33% (inactive) |
| O=C(O)c1ccc(NS(=O)(=O)c2ccc3c(c2)C2C=CCC2C(c2ccccc2F)N3)cc1 (stereo not drawn) | 62% (inactive) |

Same assay, conditions: fluorescent ligand competition, binding inhibition, at 0.1 µM, stronger effect = higher value

| SMILES | inhibition of ligand binding [%] |
| --- | --- |
| O=C(O)c1cc(-c2ccco2)nc2ccc(Br)cc12 | 39 |
| O=C(Nc1cccc(-c2cn3cccnc3n2)c1)c1ccc2c(c1)OCO2 | 10 |
| Oc1ccc(-c2nccc(-c3cccs3)n2)cc1 | 28 |
| O=C(CSc1nc2ccccc2c(=O)[nH]1)c1ccc(O)c(O)c1 | 5 |
| Cn1ccnc1SCC(=O)Nc1ccc2nc(SCC(=O)NC3CC3)sc2c1 | 78 |
| Cc1cc(=O)oc2c(CN3CCC(C)CC3)c(O)c(Cl)cc12 | 6 |
| Cc1ccc(-n2c(SCC(=O)NNC(=S)Nc3ccccc3)nc3ccccc3c2=O)cc1 | 44 |
| O=C(Cc1cccs1)Nc1ccc(S(=O)(=O)Nc2ncccn2)cc1 | 87 |
| COc1ccc(C2Nc3ccccc3C(=O)N2c2ccc(C)cc2)cc1Cn1cc([N+](=O)[O-])cn1 (stereo not drawn) | 7 |
| CCc1ccc2[nH]c(=O)c(C3C(C#N)=C(N)Oc4c3ccc3cccnc43)cc2c1 (stereo not drawn) | 37 |
| O=C(OC1CCCCC1)c1ccc2c(c1)C1C=CCC1C(C(=O)O)N2 (stereo not drawn) | 14 |
| CC1(C)CCCN(C(=O)c2coc(=O)c(Br)c2)C1 | 25 |
| COc1ccc(-c2ccc(=O)[nH]n2)cc1 | 52 |
| CC(Oc1ccc(Cl)cc1Cl)C(=O)Nc1ccc2oc(-c3ccncc3)nc2c1 (stereo not drawn) | 40 |
| CC(Cc1ccc(O)c(O)c1)C(C)Cc1ccc(O)c(O)c1 (stereo not drawn) | 3 |
| COCc1cc(=O)n2c(-c3ccc(C)cc3)n[nH]c2n1 | 62 |
| Oc1ccc(C2=Nn3c(nnc3-c3ccco3)SC2)cc1O | 27 |
| COc1cc(C(C#N)N2N=C(c3ccccc3)CC2c2ccccc2)ccc1O (stereo not drawn) | 3 |
| Cc1[nH]c2ccc(-c3nnc(SCC(=O)c4ccccc4F)o3)cc2c1C | 4 |
| COc1ccccc1-c1nnc2n1N=C(c1ccc(O)c(O)c1)CS2 | 10 |

| SMILES | inhibition of ligand binding [%] |
| --- | --- |
| N#CC(C(=O)Nc1ccc(Cl)cc1)=C1Nc2ccccc2N1 | 21 |
| CCCCCCNC(=O)c1cc(-c2ccco2)nc2ccccc12 | 44 |
| O=C(Nc1ccccc1[N+](=O)[O-])C1=C(O)CCn2c1nc1ccccc12 | 37 |
| COc1ccc(C(N)CCc2ccc(C)o2)cc1 (stereo not drawn) | 39 |
| CCCc1nc2sc3ccccc3c(=O)c2c(=O)n1Cc1ccco1 | 1 |
| COc1ccc(OC)c(N2C(=O)[C@@H]3C(c4ccccc4Cl)=NO[C@@H]3C2=O)c1 | 24 |
| O=C(NC1CCN(C(=O)N2c3ccccc3Sc3ccccc32)CC1)c1ccccc1Cl | 37 |
| CCOc1ccc(Nc2oc(-c3ccccc3Cl)nc2C#N)cc1 | 35 |
| COc1ccc(-c2ccc(-c3noc(-c4cccs4)n3)c(OC)n2)cc1 | 54 |
| COc1cc(C2Nc3c(F)cccc3C3C=CCC32)cc(Br)c1OC (stereo not drawn) | 20 |
| Cc1ccc(-c2cc(C(=O)NCc3ccco3)c3ccccc3n2)o1 | 58 |
| CC(C)(C)NC(=O)c1ccc2c(c1)C1C3CCC(C3)C1C(c1ccccc1)N2 (stereo not drawn) | 9 |
| COc1ccc(-c2cn3c(C)c(C(=O)Nc4ccncc4)sc3n2)cc1 | 3 |
| Cc1c2cc(O)c(=O)cc-2oc2cc(O)c(O)cc12 | 51 |
| Oc1ccc(/C=N/n2c(-c3ccco3)csc2=Nc2cccnc2)c(O)c1 | 21 |
| CCOC(=O)Cc1csc(NC(=O)Cc2cccs2)n1 | 12 |
| Cc1ccc(-n2nnnc2SCC(=O)Nc2ccc3c(c2)COC3=O)cc1C | 9 |
| CC1CCCN(c2nc3c(c(=O)[nH]c(=O)n3C)n2Cc2ccccc2Cl)C1 (stereo not drawn) | 58 |
| O=C(O)c1ccc(NS(=O)(=O)c2ccc3c(c2)C2C=CCC2C(c2ccccc2F)N3)cc1 (stereo not drawn) | 5 |
